Screening results as filed in PubChem BioAssay.
This is a sample that favours compounds with a hit; in the whole collection about 21% have one here.
HCV inh = blocks hepatitis C virus | Huh7.5.1 HCVcc-Cre infection, luciferase reporter, 44 h | Potency, µM (doses to about 41.8 µM), hits mostly inhibitors | actives 3.4% (n = 340,000) | AID 651820
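HCVcc-Cre virus at an moi near 0.5 was added right after compound to cells cultured 4 h from seeding (1,000 cells/well). Luciferase activity was determined 44 h later, 15 min after substrate addition at RT.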
Pf growth 48h = inhibits P. falciparum growth in the first generation, 48 h. Potency, µM (highest dose often 28.7 µM), hits mostly inhibitors. actives 5.9% (n = 310,000). P. falciparum luciferase growth in erythrocytes, 48 h
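Firefly luciferase activity from engineered P. falciparum reports growth; inhibitors lower the luminescent signal. Cultures contained 2% hematocrit erythrocytes at 0.1% final parasitemia.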
Shiga inhibitor = blocks Shiga toxin action in Vero cells; Vero cells, Shiga toxin protein synthesis inhibition reporter; inhibition, % at 38.7 µM; actives 9.2% (n = 290,000); in the data active = inhibition mostly above about 28%, no sharp cut-off; inactive = mostly below about 43%
Pf growth 96h = inhibits malaria parasite growth, 96 h; P. falciparum luciferase reporter growth, 96 h; Potency, µM (doses to about 28.7 µM), most hits filed as inhibitors; actives 6.9% (n = 320,000)
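Parasite growth measured via integrated firefly luciferase reporter in P. falciparum. Infected erythrocytes at 2% hematocrit, 0.05% parasitemia final were treated 96 hours at 37 C under 5% CO2, and luminescence was read.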
HCMV antiviral = human cytomegalovirus inhibition. activity change, negative = inhibition, % at 57.5 µM. AID 1259415. actives 4.5% (n = 410,000). HFF cells, HCMV-luciferase reporter, 72 h; hits give low values; in the data active = activity change below about -60%; inconclusive = no clear call, values can overlap the other calls; inactive = above about -39%
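HFF cells seeded 16 h at 37C, treated with compounds, infected with luciferase-reporter HCMV at MOI 1 PFU/cell; luciferase read at 72 h post infection, normalized to buffer-only and Salinomycin controls.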
Cycloheximide cs = counter-screen hit for Shiga toxin inhibitors, cycloheximide | cell reporter, cycloheximide protein synthesis inhibition counterscreen | max response, % | actives 12% (n = 300,000) | AID 2314; in the data active = max response mostly above about 13%, no sharp cut-off; inactive = mostly below about 14%; note: read at 38.3 µM for the half of the compounds with a filed dose
Large screens that a line does not name were inactive. Unless noted, calls come from the whole dose curve; as a rule, active = well fitted inhibition curve with a large enough effect; inconclusive = small, poorly fitted or top-dose-only effect, or another doubt; inactive = no such curve, though single readings can be large or run the other way.

NS(=O)(=O)c1ccc(NS(=O)(=O)c2ccc(C3CNC(=O)C3)cc2)cc1 (stereo not given)	none
NC(=O)C1CCN(c2nc(-c3ccccc3)nc3c2oc2ccccc23)CC1	HCV inh inconclusive, Pf growth 96h 1.5µM, HCMV antiviral inconclusive
CN1CCN(c2ccc(Cl)cc2NC(=O)CN2C(=O)NC(C)(c3ccccc3)C2=O)CC1 (stereo not given)	HCV inh inconclusive, Pf growth 48h 2.9µM, Pf growth 96h inconclusive (no result: Shiga inhibitor, Cycloheximide cs)
O=[N+]([O-])c1ccc(NS(=O)(=O)c2ccc(Cl)c(Cl)c2)cc1	HCMV antiviral -64 (no result: HCV inh, Pf growth 48h, Shiga inhibitor, Pf growth 96h, Cycloheximide cs)
Nc1nc(NC(=O)c2ccccc2)nn1-c1ccccc1	Shiga inhibitor 36, Cycloheximide cs 13
CC1(C)CC2CC(C)(CN2C(=S)Nc2ccccc2)C1 (stereo not given)	HCMV antiviral -61
CN(C)c1ccc(C(CNS(=O)(=O)c2ccc([N+](=O)[O-])cc2)N2CCOCC2)cc1 (stereo not given)	none (no result: Shiga inhibitor, Cycloheximide cs)
Cc1ccc2c(CC(=O)N3CCc4ccccc43)coc2c1	Shiga inhibitor 100.5, Cycloheximide cs 23.3
CCC(C)(Oc1ccc(C2(c3ccc(OC(C)(CC)C(=O)O)cc3)CCCCC2)cc1)C(=O)O (stereo not given)	Pf growth 96h inconclusive (no result: HCV inh, Shiga inhibitor, HCMV antiviral, Cycloheximide cs)
COc1ccc(Cl)cc1NC(=O)C/C(C)=N/NC(=O)COc1ccc(C)cc1	none
COc1ccc(C)cc1-n1nnnc1SCc1csc(C)n1	Pf growth 48h inconclusive, Pf growth 96h inconclusive
O=C(Nc1ccccc1)N(CCCN1CCOCC1)Cc1ccccc1F	none
CC(NC(=O)CSc1nnc(-c2cc3cc(Cl)ccc3o2)n1C)c1ccccc1 (stereo not given)	HCV inh inconclusive, Pf growth 48h inconclusive, Pf growth 96h 4.7µM
COc1ccccc1CNC(=O)CS(=O)(=O)c1ccc(C)cc1	Pf growth 96h inconclusive
O=C(Nc1ccccc1)C1CCCCC1	none
CC1(C)CC(CC(=O)Nc2ccc([N+](=O)[O-])cc2)C(=O)O1 (stereo not given)	Pf growth 96h inconclusive
CCOC(=O)c1[nH]c2c(c1Cc1ccccc1OC)C(=O)CC(c1ccccc1)C2 (stereo not given)	none (no result: HCV inh, Pf growth 48h, Shiga inhibitor, Pf growth 96h, Cycloheximide cs)
O=C(C1CCN(S(=O)(=O)c2cccs2)CC1)N(c1ccccn1)C1CCCCC1	none
CCOc1ccc(N2CC(C(=O)Nc3ccc4c(c3)OCO4)CC2=O)cc1 (stereo not given)	HCMV antiviral -64.0
CS(=O)(=O)c1ccc2c(c1)sc1nc(=O)c(/C=C3/C=CC(=O)C(O)=C3)c(N)n12	Shiga inhibitor 41, Pf growth 96h inconclusive, Cycloheximide cs 20
CCN(CC)CCCNC(=O)c1cc2nc3c(c(C(F)(F)F)n2n1)CCc1ccccc1-3	HCV inh 1.6µM, Pf growth 96h inconclusive, HCMV antiviral inconclusive
Cc1ccc(C)c(N(C(=O)Cn2nnc(-c3cccs3)n2)C(C(=O)NC2CCCC2)c2ccncc2)c1 (stereo not given)	Pf growth 48h 4.7µM, Pf growth 96h inconclusive
Cn1c(O)c(N=Nc2ccc(F)cc2)c2ccccc21	Cycloheximide cs 40
CC(=O)N1c2ccc(S(=O)(=O)NCC3CCC(C(=O)Nc4cccc(C)n4)CC3)cc2CC1C (stereo not given)	HCV inh inconclusive, Pf growth 48h inconclusive, Pf growth 96h inconclusive, HCMV antiviral -71.2
Oc1ccc(C(c2nnnn2C2CCCC2)N2CCc3ccccc3C2)cc1 (stereo not given)	Pf growth 48h inconclusive (no result: Pf growth 96h)
CN(C)c1ccc(NC(=O)c2ccc([N+](=O)[O-])cc2Cl)cc1	Shiga inhibitor 75.3, Cycloheximide cs 46.2
Cc1cc(F)ccc1NC(=O)CN1C(=O)CCc2cc(S(=O)(=O)N3CCOCC3)ccc21	none (no result: HCV inh, Pf growth 48h, Shiga inhibitor, Pf growth 96h, Cycloheximide cs)
CSCc1ccc(C(=O)Nc2cccc(C)c2C)cc1	Cycloheximide cs 49
CCc1ccc(NC(=O)C(C)OC(=O)CC(NC(C)=O)c2ccccc2)cc1 (stereo not given)	Pf growth 48h inconclusive, Cycloheximide cs 33
CC1=C(C(=O)OCc2ccccc2)C(c2ccc(C#N)cc2)NC(=O)N1CCCC(=O)O (stereo not given)	none
Cc1ccc(OCC(=O)Nc2c(C(=O)c3ccc(Cl)cc3)oc3ccccc23)cc1C	none (no result: HCV inh, Pf growth 48h, Shiga inhibitor, Pf growth 96h, Cycloheximide cs)
CCOC(=O)c1ccc(NS(=O)(=O)N2CCCCCC2)cc1	Shiga inhibitor 74, Cycloheximide cs 32 (no result: Pf growth 96h)
CCOC(=O)C1C(C(=O)NN)C1C(=O)Nc1ccccc1 (stereo not given)	Pf growth 48h 13µM
Fc1ccccc1CCNc1c2c(nc3ncnn13)CCCC2	HCV inh inconclusive, HCMV antiviral -77.4
Cc1c(C)n(CCc2ccccc2)c2ncnc(NCCO)c12	Shiga inhibitor 68, Cycloheximide cs 52
OCCC1CN(CC(c2ccccc2)c2ccccc2)CCN1C1CCCC1 (stereo not given)	HCV inh inconclusive, Pf growth 48h inconclusive, Pf growth 96h inconclusive
CCOC(=O)c1c(C)[nH]c(C(=O)OCCOc2ccc(Cl)cc2)c1C	HCV inh inconclusive
CCOc1ccccc1NC(=O)n1ncc2cc(Cl)ccc21	none (no result: HCV inh, Pf growth 48h, Shiga inhibitor, Pf growth 96h, Cycloheximide cs)
CCc1ccc(NC(=S)N(CCCN2CCOCC2)Cc2ccccn2)cc1	Shiga inhibitor 31, Cycloheximide cs 39
Cc1csc2ncnc(N3CCN(C(=O)Nc4ccc(OC(F)(F)F)cc4)CC3)c12	HCV inh 7.9µM, Pf growth 48h inconclusive, Pf growth 96h inconclusive, HCMV antiviral -64
CCOC(=O)c1c(NC(=O)CSc2cn(CCNC(=O)c3ccc(OC)cc3)c3ccccc23)sc2c1CCC2	none (no result: HCV inh, Pf growth 48h, Shiga inhibitor, Pf growth 96h, Cycloheximide cs)
COc1ccc(N2C(=O)C(CC(=O)Nc3ccccc3)N(CCC3=CCCCC3)C2=O)cc1 (stereo not given)	none (no result: HCV inh, Pf growth 48h, Shiga inhibitor, Pf growth 96h, Cycloheximide cs)
Cc1ccccc1C(=O)OCCN1CCOCC1	Pf growth 96h 8.3µM, Cycloheximide cs 23
CC(C)(C)NC(=O)C(OC(=O)Cn1nnc(-c2ccc(F)cc2)n1)c1ccncc1 (stereo not given)	Pf growth 96h 9.3µM
Cc1ccc(C(=O)N2c3ccccc3N(Cc3ccccc3)C(=O)C2(C)C)cc1	HCV inh 11µM, Pf growth 48h 12µM, Pf growth 96h 7.4µM, HCMV antiviral -93
Cc1ccc(NC2CCCN(C(=O)c3cc(C(C)C)nn3C)C2)cc1C (stereo not given)	none (no result: HCV inh, Pf growth 48h, Shiga inhibitor, Pf growth 96h, Cycloheximide cs)
COc1cc2ccccc2cc1C(=O)Nc1sc2c(c1C(N)=O)CCN(C(C)C)C2	Pf growth 48h 8.3µM, Pf growth 96h 5.9µM (no result: HCV inh)
O=C(Cc1ccc(F)cc1)Nc1ccc(Cl)cn1	Cycloheximide cs 26
COc1cc2cc(CCCOC(=O)c3cccc(Br)c3)oc(=O)c2cc1OC	Pf growth 96h inconclusive (no result: Shiga inhibitor, Cycloheximide cs)
O=c1[nH]c(-c2ccccc2)ncc1OCc1ccccc1	HCMV antiviral -63 (no result: Pf growth 48h, Shiga inhibitor, Pf growth 96h, Cycloheximide cs)
CCCCC(=O)N(C)c1c(CC)nc2c(OCCOC)cccn12	none (no result: HCV inh, Pf growth 48h, Shiga inhibitor, Pf growth 96h, Cycloheximide cs)
COc1ccccc1CNC(=O)C/C(C)=N/NC(=O)Cc1ccc(Cl)cc1	Pf growth 96h inconclusive
Nc1nc(NC(=O)c2ccccc2Cl)nn1-c1ccccc1	Pf growth 96h inconclusive
CCOC(=O)c1c(NC(=O)CCNCc2ccco2)sc2c1CCC2	HCV inh inconclusive (no result: HCMV antiviral)
